Assay results: PubChem BioAssay AID1212 (NMMLSC, 2008)
Values without a mark were called inactive. Active and inactive are the calls of the source.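 How the source made its calls: active means blocks over 60% of fluorescent estradiol binding at 10 µM; inactive means the rest.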

Target: G-protein coupled estrogen receptor 1 (Homo sapiens) (UniProt Q99527)
Experiment: displacement of E2-Alexa633 from GPER – cell-based, Cos7 GPR30-GFP, flow cytometry, 10 µM, primary screen (AID 1212)
Conditions: fluorescent estrogen competition, at 10 µM; active compounds read high

SMILES	outcome	inhibition [%]
CC1(C)CC(CCNCc2ccc3c(c2)OCO3)(Cc2ccccc2)CCO1 (stereo not drawn)	inactive	–
CCNCC1(c2ccc(OC)c(OC)c2)CCCC1	–	7
O=C1C2CCN(CC2)C1Cc1ccc(O)cc1 (stereo not drawn)	inactive	–
COc1cc2c(cc1OC)CC(C)(C)NC2	–	3
COc1ccc(C2(CN)CCCC2)cc1	–	10
COc1ccc2[nH]cc(CCN=C(N)N)c2c1	inactive	–
COc1ccc(C2(CN)CCCC2)cc1OC	inactive	–
N=c1c[n+](CCc2ccc(O)cc2)[n-]o1	inactive	–
